Assay [1] can be described thus: antimalarial activity against Dd2 strain (AID 2302;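 active = growth inhibition above 50% at the single 2 µM test dose, taken to imply half-maximal potency below 2 µM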;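 also: 0% = DMSO untreated growth and 100% = chloroquine plus artemisinin killed control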). The settings on record: P. falciparum Dd2 in RBCs, LDH growth readout, 72 h; at 2 µM; stronger effect = higher value.
The nature of assay [2]: HepG2 cytotoxicity, primary screen, cytotoxicity control for P. falciparum antimalarial project, cell-based, ATP luminescence (AID 2303;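 active = inhibition above 50%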;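 also: 0% = DMSO wells and 100% = digitonin-killed cells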). The conditions noted are these: HepG2 viability, 24-48 h, at 10 µM, stronger effect = higher value.
In assay [3] the target is L-lactate dehydrogenase (Plasmodium falciparum (isolate CDC / Honduras)) (UniProt Q27743). Description: PfLDH activity inhibition – cell lysate, 3D7 strain, counter-screen for P. falciparum growth inhibition project (AID 2304).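 Also: 0% = vehicle and 100% = reference inhibitor.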 The settings on record: P. falciparum 3D7 crude extract, LDH APAD/NBT absorbance; at 2 µM; stronger effect = higher value. (Counterscreens check selectivity or assay interference.)

A short description of assay [4]: inhibition of 3D7 malaria parasite growth – strain 3D7 (AID 2306).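 Also: 0% = DMSO wells and 100% = chloroquine plus artemisinin control wells.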 The settings on record: P. falciparum 3D7 erythrocytic growth, LDH absorbance, 72 h; at 2 µM; stronger effect = higher value.
Assay [5] has as its target Calcium-dependent protein kinase 1 (Plasmodium falciparum (isolate 3D7)) (UniProt P62344). Description: PfCDPK1 kinase inhibitors, biochemical, TCAMS library (AID 1159585; cut-off not given, nearly all actives have IC50 up to about 0.98 µM;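 also: inhibitors leave more ATP so luminescence rises with inhibition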). The settings on record: recombinant PfCDPK1, Kinase-Glo ATP depletion luminescence. In general terms: Kinase-Glo measures the ATP left after a reaction by luminescence.
For assay [6], the target named is Plasmodium falciparum protein kinase 6 (PK6, PF3D7_1337100) (UniProt Q8IDW1). Description: PfPK6 kinase inhibitors, biochemical, TCAMS library (AID 1159586). The conditions noted are these: recombinant PfPK6, Kinase-Glo ATP depletion luminescence.
Assay [7] has as its target Protein kinase 7 (PK7), Plasmodium falciparum 3D7 (PF3D7_0213400) (UniProt Q7YTF7). Description: inhibition of Plasmodium PK7 catalytic activity – biochemical, TCAMS antimalarial set, Kinase-Glo luminescence (AID 1159587). The conditions noted are these: recombinant PfPK7, Kinase-Glo ATP depletion luminescence.
The target in assay [8] is Calcium-dependent protein kinase 4 (Plasmodium falciparum (isolate 3D7)) (UniProt Q8IBS5). Description: PfCDPK4 kinase inhibitors, biochemical, TCAMS library (AID 1159588; cut-off not given, nearly all actives have IC50 up to about 0.91 µM). The settings on record: recombinant PfCDPK4, Kinase-Glo ATP depletion luminescence.

Consider 21 compounds from PubChem BioAssay.

Unmarked numbers belong to inactive results. For part of these data: Entries with a potency or affinity are not part of this list. Calls of active or inactive are those of the source. Unless noted, no rule for the calls is given here.

Sequence of Calcium-dependent protein kinase 1 (Plasmodium falciparum (isolate 3D7)) (P62344 whole entry, looked up): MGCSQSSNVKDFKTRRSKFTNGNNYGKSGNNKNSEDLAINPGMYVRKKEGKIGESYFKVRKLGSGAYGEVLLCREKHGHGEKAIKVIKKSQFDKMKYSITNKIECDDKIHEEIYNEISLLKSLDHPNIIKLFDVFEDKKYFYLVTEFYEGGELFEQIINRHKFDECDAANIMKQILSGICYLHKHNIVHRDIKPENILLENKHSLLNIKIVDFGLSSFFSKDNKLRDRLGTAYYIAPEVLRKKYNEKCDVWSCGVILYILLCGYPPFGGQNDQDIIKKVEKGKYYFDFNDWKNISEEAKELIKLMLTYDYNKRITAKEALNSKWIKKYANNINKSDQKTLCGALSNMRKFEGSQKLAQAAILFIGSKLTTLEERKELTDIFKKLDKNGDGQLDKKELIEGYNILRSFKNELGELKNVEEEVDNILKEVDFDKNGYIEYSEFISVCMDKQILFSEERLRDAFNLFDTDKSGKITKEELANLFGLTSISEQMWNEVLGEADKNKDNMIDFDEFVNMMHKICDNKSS
Sequence of Plasmodium falciparum protein kinase 6 (PK6, PF3D7_1337100) (Q8IDW1 1-305): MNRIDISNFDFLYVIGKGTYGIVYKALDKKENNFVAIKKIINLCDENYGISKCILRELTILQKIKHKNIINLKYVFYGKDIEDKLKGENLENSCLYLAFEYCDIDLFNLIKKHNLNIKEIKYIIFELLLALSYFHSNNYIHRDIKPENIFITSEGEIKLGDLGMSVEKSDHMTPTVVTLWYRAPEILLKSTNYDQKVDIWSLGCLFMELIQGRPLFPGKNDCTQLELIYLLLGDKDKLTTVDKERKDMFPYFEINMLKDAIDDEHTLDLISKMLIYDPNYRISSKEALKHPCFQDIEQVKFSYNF
Sequence of L-lactate dehydrogenase (Plasmodium falciparum (isolate CDC / Honduras)) (Q27743 whole entry, looked up): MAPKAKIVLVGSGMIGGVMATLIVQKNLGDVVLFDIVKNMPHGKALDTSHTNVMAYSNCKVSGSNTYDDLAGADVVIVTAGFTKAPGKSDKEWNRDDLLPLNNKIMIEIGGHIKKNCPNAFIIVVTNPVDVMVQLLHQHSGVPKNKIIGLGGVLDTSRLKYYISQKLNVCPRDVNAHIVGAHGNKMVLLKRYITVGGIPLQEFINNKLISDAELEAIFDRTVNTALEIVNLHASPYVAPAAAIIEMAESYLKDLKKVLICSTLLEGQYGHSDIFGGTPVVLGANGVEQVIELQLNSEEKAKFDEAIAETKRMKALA
Sequence of Calcium-dependent protein kinase 4 (Plasmodium falciparum (isolate 3D7)) (Q8IBS5 whole entry, looked up): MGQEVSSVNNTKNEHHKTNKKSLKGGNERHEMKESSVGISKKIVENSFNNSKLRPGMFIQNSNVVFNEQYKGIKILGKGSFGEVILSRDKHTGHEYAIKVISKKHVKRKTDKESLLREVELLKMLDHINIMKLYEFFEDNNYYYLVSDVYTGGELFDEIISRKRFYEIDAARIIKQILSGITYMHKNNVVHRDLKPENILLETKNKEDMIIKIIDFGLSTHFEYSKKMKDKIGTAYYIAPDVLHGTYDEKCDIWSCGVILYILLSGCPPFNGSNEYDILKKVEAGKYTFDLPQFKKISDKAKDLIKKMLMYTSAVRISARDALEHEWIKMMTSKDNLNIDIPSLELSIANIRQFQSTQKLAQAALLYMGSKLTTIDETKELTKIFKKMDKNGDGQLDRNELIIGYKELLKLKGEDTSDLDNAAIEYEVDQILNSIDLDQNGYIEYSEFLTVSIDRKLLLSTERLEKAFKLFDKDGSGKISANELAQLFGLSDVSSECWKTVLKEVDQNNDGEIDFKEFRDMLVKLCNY
Sequence of Protein kinase 7 (PK7), Plasmodium falciparum 3D7 (PF3D7_0213400) (Q7YTF7 1-343): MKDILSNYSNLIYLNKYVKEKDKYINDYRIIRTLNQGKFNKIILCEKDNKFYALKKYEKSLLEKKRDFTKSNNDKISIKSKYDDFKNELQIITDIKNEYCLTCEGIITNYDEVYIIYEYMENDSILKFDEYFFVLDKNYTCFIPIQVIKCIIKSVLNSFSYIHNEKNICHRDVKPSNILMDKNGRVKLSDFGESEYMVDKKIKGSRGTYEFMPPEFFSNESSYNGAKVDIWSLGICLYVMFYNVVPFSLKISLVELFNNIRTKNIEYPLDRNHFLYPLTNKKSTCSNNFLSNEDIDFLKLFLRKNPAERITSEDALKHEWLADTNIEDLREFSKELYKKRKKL

By inhibition is commonly meant the drop in the measured response relative to a control, in per cent. Regarding `OC(CNc1ccnc(Nc2ccc(Cl)cc2)n1)c1ccccc1C(F)(F)F` (stereo not drawn), the values for the growth inhibition in assay [1] and in assay [4] were 28% and 98% (active), respectively. Further, the results for the inhibition in assay [2] and in assay [3] were 22% and 0%, respectively. Further, the result in assay [5], in assay [6], in assay [7] and in assay [8] was inactive.
On to `CC(=O)Nc1nc(C(=O)Nc2cccc(-c3cccc(-c4nc5ccccc5[nH]4)c3)c2)cs1`, for which the growth inhibition was 82% (active) in assay [1] and 100% (active) in assay [4]. Moreover, the figures for the inhibition in assay [2] and in assay [3] were 31% and 0%, respectively. The result in assay [5], in assay [6], in assay [7] and in assay [8] was inactive.
As for `NC(N)=NC(=O)Nc1cc(Cl)c(Cl)c(C(F)(F)F)c1`, the figures for the growth inhibition in assay [1] and in assay [4] were 99% (active) and 100% (active), respectively. For the same compound, the inhibition in assay [2] is 6%; in assay [3], -5%. The result in assay [5], in assay [6], in assay [7] and in assay [8] was inactive.
As to `CC(C)c1ccc(NC(=O)c2ccc(NCCCN(C)Cc3ccccc3)c([N+](=O)[O-])c2)cc1`, the growth inhibition in assay [1] is 35%; in assay [4], 101% (active). In addition, the inhibition in assay [2] is 21%; in assay [3], -2%. The outcome in assay [5], in assay [6], in assay [7] and in assay [8] was inactive.
For the compound `COc1cc(CNCCCNc2nc3ncccc3[nH]2)c2[nH]cc(Br)c2c1`, the figures for the growth inhibition in assay [1] and in assay [4] were 3% and 92% (active), respectively. The inhibition in assay [2] was 12%; in assay [3] it was 8%. Further, the result in assay [5], in assay [6], in assay [7] and in assay [8] was inactive.
For the compound `C[C@@H](CNc1ccnc(Nc2ccc3[nH]c(=O)[nH]c3c2)n1)c1ccccc1`, the results for the growth inhibition in assay [1] and in assay [4] were 1% and 100% (active), respectively. The values for the inhibition in assay [2] and in assay [3] were 42% and -3%, respectively. In addition, the result in assay [5], in assay [6], in assay [7] and in assay [8] was inactive.
Turning to `Cc1cccc2[nH]c(-c3cccc(-c4cccc(NC(=O)c5cn(C)c(=O)n5C)c4)c3)nc12`, the results for the growth inhibition in assay [1] and in assay [4] were 80% (active) and 99% (active), respectively. Moreover, the inhibition in assay [2] is 5%; in assay [3], -5%. Further, the result in assay [5], in assay [6], in assay [7] and in assay [8] was inactive.
On to `COc1cc2nccc(Nc3ccc4c(cnn4Cc4cccc(F)c4)c3)c2cc1OC`, for which the growth inhibition in assay [1] was 99% (active); in assay [4], 101% (active). The inhibition in assay [2] is 29%; in assay [3], -6%. Besides, the result in assay [5], in assay [6], in assay [7] and in assay [8] was inactive.
As to `COC(=O)c1sc2ccccc2c1NC(=O)c1ccc(C)c(C)c1`, the results for the growth inhibition in assay [1] and in assay [4] were 48% and 88% (active), respectively. Also, the inhibition is 4% in assay [2] and -7% in assay [3]. Further, the outcome in assay [5], in assay [6], in assay [7] and in assay [8] was inactive.
Turning to `COc1cccc(CN2CCCN(Cc3cccc(NC(=O)c4ccc(-c5ccccc5)cc4)c3)CC2)c1`, the growth inhibition in assay [1] is 8%; in assay [4], 86% (active). Also, the inhibition in assay [2] is 35%; in assay [3], -1%. Besides, the result in assay [5], in assay [6], in assay [7] and in assay [8] was inactive.
For the compound `Oc1ccc(Cl)cc1CN1CCC2(CCCN(CC3CCC3)C2)C1` (stereo not drawn), the growth inhibition in assay [1] was 94% (active); in assay [4], 100% (active). Further, the values for the inhibition in assay [2] and in assay [3] were 5% and -2%, respectively. The result in assay [5], in assay [6], in assay [7] and in assay [8] was inactive.
On to `Cc1ccccc1C1CCN(c2ccc(C(=O)Nc3ccc(F)cc3)cn2)CC1`, for which the growth inhibition in assay [1] and in assay [4] was 96% (active) in each case. Further, the inhibition is 45% in assay [2] and -1% in assay [3]. For the same compound, the result in assay [5], in assay [6], in assay [7] and in assay [8] was inactive.
As to `Cc1ccnc2nc(C(=O)Nc3cc(C(F)(F)F)ccc3N3CCCCC3)nn12`, the values for the growth inhibition in assay [1] and in assay [4] were 94% (active) and 96% (active), respectively. For the same compound, the values for the inhibition in assay [2] and in assay [3] were 7% and -5%, respectively. Moreover, the outcome in assay [5], in assay [6], in assay [7] and in assay [8] was inactive.
As for `Cc1cc(NC(=O)CCCN2CCN(c3cccc(Cl)c3Cl)CC2)ccc1N1CCN(C(C)C)CC1`, the growth inhibition in assay [1] is 53% (active); in assay [4], 102% (active). The inhibition in assay [2] was 86% (active); in assay [3] it was -1%. In addition, the outcome in assay [5], in assay [6], in assay [7] and in assay [8] was inactive.
For `Cc1ccc(Nc2nnc(SCC(=O)Nc3ccc(CN4CCCC4)cc3)s2)cc1`, the growth inhibition was -2% in assay [1] and 91% (active) in assay [4]. Also, the inhibition in assay [2] was 4%; in assay [3], -2%. Further, the result in assay [5], in assay [6], in assay [7] and in assay [8] was inactive.
As for `CN1CCN(c2ccnc3ccc(NC(=O)Nc4c(Cl)cccc4Cl)cc23)CC1`, the growth inhibition is 12% in assay [1] and 96% (active) in assay [4]. Further, the values for the inhibition in assay [2] and in assay [3] were 11% and -1%, respectively. For the same compound, the outcome in assay [5], in assay [6], in assay [7] and in assay [8] was inactive.
Consider `COCCSc1nc2scc(C)c2c(=O)n1Cc1cccc(OC)c1`, for which the growth inhibition in assay [1] was 33%; in assay [4], 92% (active). The inhibition in assay [2] was 0%; in assay [3], -8%. In addition, the result in assay [5], in assay [6], in assay [7] and in assay [8] was inactive.
Turning to `Cc1[nH]nc2cc(F)c(-c3cc(OC[C@@H](N)Cc4ccccc4)cnc3-c3ccoc3)cc12`, the growth inhibition was 15% in assay [1] and 95% (active) in assay [4]. Also, the results for the inhibition in assay [2] and in assay [3] were 22% and 6%, respectively. Further, the outcome in assay [5], in assay [6], in assay [7] and in assay [8] was inactive.
Turning to `CC1CCCCC1N(C)C1CCN(CCCNC(=O)C=Cc2cccc(C(F)(F)F)c2)CC1` (stereo not drawn), the growth inhibition in assay [1] is 17%; in assay [4] it was 100% (active). The inhibition was 47% in assay [2] and -2% in assay [3]. Further, the outcome in assay [5], in assay [6], in assay [7] and in assay [8] was inactive.
As to `CCOc1ccc2c(NN=Cc3ccc(OC)c(OC)c3)cc(C)nc2c1`, the growth inhibition in assay [1] was 58% (active); in assay [4], 100% (active). Besides, the inhibition is 22% in assay [2] and 2% in assay [3]. Further, the result in assay [5], in assay [6], in assay [7] and in assay [8] was inactive.
For the compound `c1ccc2c(NCCCCCCCCCNc3ccnc4ccccc34)ccnc2c1`, the growth inhibition is 100% (active) in assay [1] and 101% (active) in assay [4]. In addition, the inhibition was 57% (active) in assay [2] and -3% in assay [3]. Further, the result in assay [5], in assay [6], in assay [7] and in assay [8] was inactive.
